A short description of test [1]: NCI Yeast Anticancer Drug Screen. Data for the rad50 strain (AID 155).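 Also: 0% = growth of vehicle-only cultures of the same strain.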 Particulars: S. cerevisiae rad50 strain growth inhibition; at 50.0 µM; hits give high values. The gist of the method: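 Inhibition values express reduced yeast growth in compound-treated cultures relative to vehicle-treated controls.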
Test [2] can be described thus: NCI Yeast Anticancer Drug Screen. Data for the mec2-1 strain (AID 157). Particulars: S. cerevisiae mec2-1 strain, at 50.0 µM, hits give high values. The gist of the method: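 Mutant yeast (mec2-1) grown with compound; growth inhibition relative to vehicle control reported.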
Test [3] can be described thus: NCI Yeast Anticancer Drug Screen. Data for the sgs1 mgt1 strain (AID 161).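 Also: 0% = growth of cultures given vehicle only.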 Particulars: S. cerevisiae sgs1 mgt1 strain, at 50.0 µM, hits give high values. In a few lines: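 Yeast cells carrying a defined DNA-repair defect were exposed to test compounds. Growth inhibition was measured relative to vehicle-treated controls.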
Test [4] can be described thus: NCI Yeast Anticancer Drug Screen. Data for the cln2 rad14 strain (AID 165).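 Also: 0% = growth equal to vehicle treated cultures.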 Particulars: S. cerevisiae cln2 rad14 strain, at 50.0 µM, hits give high values. The gist of the method:
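Readout is yeast growth inhibition versus vehicle-treated controls, using a strain with cln2 and rad14 alterations exposed to compound.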

Test [5] is described as follows: NCI Yeast Anticancer Drug Screen. Data for the bub3 strain (AID 167). As to conditions: S. cerevisiae bub3 mutant strain, at 50.0 µM, hits give high values. The gist of the method:
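Steps: expose the mutant yeast strain to compound; grow alongside vehicle-treated cultures; measure growth; express inhibition against the vehicle cultures.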

Test [6] in a line: NCI Yeast Anticancer Drug Screen. Data for the mlh1 rad18 strain (AID 175). Particulars: S. cerevisiae mlh1 rad18 strain growth inhibition; at 50.0 µM; hits give high values. The gist of the method: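 Genetically defined yeast (DNA repair-deficient) exposed to compounds; growth inhibition determined relative to vehicle.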

This is part of a sample that, as a whole, favours compounds with a hit. Of some 79,000 tested, about 15% had one in any assay. Values without a mark were called inactive. Activity calls are given as the source filed them. Rule as the data show it: active = growth inhibition above about 70%; inactive = the rest.

`Cn1cnc2c(Oc3ccc(Cl)cc3)ncnc21`: the growth inhibition in test [1] is -7.35%; in test [2], -14.5%; in test [3] it was 5.25%; in test [4], 8.85%; in test [5] it was -22.7%; in test [6] it was 5.5%.

With `C/C=C/C=c1/[nH]c(=O)/c(=C\C)[nH]c1=O`, the growth inhibition in test [1] was -6.85%; in test [2] it was -5.15%; in test [3], -10.6%; in test [4], -21.5%; in test [5], 0.95%; in test [6], -14.2%.

As for `CC(=O)NC(=O)C(C(C)=O)c1ccccc1` (stereo unspecified), the growth inhibition in test [1] was -5.8%; in test [2] it was -0.25%; in test [3], -7.35%; in test [4], 12.8%; in test [5], -7.75%; in test [6] it was -10.9%.

As to `O=C(OC(=O)c1cccc2ccccc12)c1cccc2ccccc12`, the growth inhibition was -5.15% in test [1]; -7.75% in test [2]; 2.3% in test [3]; 43.3% in test [4]; 12% in test [5]; 13.2% in test [6].

On to `Nc1cc2c(cc1Br)-c1c(C(=O)O)cccc1C2=O`, for which the growth inhibition in test [1] was -20%; in test [2] it was 9.3%; in test [3] it was -2.4%; in test [4], 7.1%; in test [5], 11.2%; in test [6] it was -13.1%.

As for `COC(=O)/C=C/CCOS(C)(=O)=O`, the growth inhibition in test [1] is 9.6%; in test [2], -35%; in test [3], 0.55%; in test [4], -39%; in test [5], -3.25%; in test [6], 16.5%.

For `O=c1c2ccccc2nnn1OCc1ccccc1`, the growth inhibition in test [1] is 24.5%; in test [2], 3.1%; in test [3], 11%; in test [4], -39.5%; in test [5], -12.3%; in test [6], 3.95%.

With `CCCCCCCCCCCCCCCCO`, the growth inhibition in test [1] was -14.4%; in test [2] it was -14.2%; in test [3], -13.6%; in test [4], -16.3%; in test [5], -15.2%; in test [6], -12.4%.

With `Nc1c(S(N)(=O)=O)cc(S(N)(=O)=O)cc1S(N)(=O)=O`, the growth inhibition in test [1] is 0.75%; in test [2] it was -20.6%; in test [3] it was -36%; in test [4] it was -24.6%; in test [5], -29.2%; in test [6] it was -16%.

On to `O=c1[nH]nc(S(=O)(=O)c2ccccc2)c(=O)[nH]1`, for which the growth inhibition is 13.2% in test [1]; -6.45% in test [2]; -1.7% in test [3]; -10.6% in test [4]; 9.3% in test [5]; -3.2% in test [6].

As for `CC(C)CC(NC(=O)C(COC(C)(C)C)NC(=O)C(CSC(c1ccccc1)(c1ccccc1)c1ccccc1)NC(=O)OC(C)(C)C)C(=O)OC(C)(C)C` (stereo unspecified), the growth inhibition is -16.1% in test [1]; 11.9% in test [2]; -1.75% in test [3]; -16.6% in test [4]; -13.9% in test [5]; 8.05% in test [6].

With `Oc1ccc(Cl)c(O)c1`, the growth inhibition in test [1] is 30.1%; in test [2], -0.55%; in test [3], -3.65%; in test [4], 0.9%; in test [5], -6%; in test [6], 21.7%.

For the compound `Cc1ccc(O)c(C=O)c1`, the growth inhibition in test [1] is -31.1%; in test [2], -42.1%; in test [3], -7.65%; in test [4], 11.7%; in test [5] it was -25.7%; in test [6] it was -6.8%.

Regarding `Nc1ccc(S(=O)(=O)N/N=C/c2ccccc2)cc1`, the growth inhibition in test [1] was 10.2%; in test [2], -0.4%; in test [3], 12.1%; in test [4] it was 34.4%; in test [5], -34%; in test [6], 29.8%.

Turning to `C/C(=N/NC(=S)N1CCCCCC1)c1ccccc1O`, the growth inhibition was -63.5% in test [1]; -40.4% in test [2]; 5.6% in test [3]; 45.4% in test [4]; -12.8% in test [5]; 34.8% in test [6].

`NC(=O)N/N=C(/CC1C(=O)Oc2ccccc21)c1ccccc1O` (stereo unspecified): the growth inhibition in test [1] is -8.35%; in test [2], -4.7%; in test [3], -9.7%; in test [4], -14.3%; in test [5], -24.9%; in test [6], 14%.

Regarding `CC(=O)OCc1cccc(O)c1C(=O)CCC=C(C)C`, the growth inhibition in test [1] is -4.4%; in test [2], -17.1%; in test [3], 8.15%; in test [4] it was -10.9%; in test [5] it was -6.7%; in test [6], -63.5%.

Regarding `O=[N+]([O-])c1cc2no[n+]([O-])c2cc1N1CCOCC1`, the growth inhibition in test [1] was 98.8% (active); in test [2] it was 99.3% (active); in test [3], 99.2% (active); in test [4] it was 98.4% (active); in test [5], 99% (active); in test [6], 99.2% (active).

Take `COc1cc2c(c(OC)c1OC)CCCC2=O`: the growth inhibition in test [1] was 0.2%; in test [2], -10.4%; in test [3], -4.5%; in test [4] it was -130%; in test [5], -4.7%; in test [6], -4.9%.

As to `CC(C)CNc1ncnc2c1ncn2C`, the growth inhibition in test [1] was -2.2%; in test [2], -4.85%; in test [3] it was -4%; in test [4] it was -18.9%; in test [5], 1.1%; in test [6], -0.25%.

Take `Cc1c2cnccc2c(CO)c2[nH]c3ccccc3c12`: the growth inhibition was 11.6% in test [1]; -10.2% in test [2]; 8.2% in test [3]; 4.6% in test [4]; -10.9% in test [5]; 59.7% in test [6].

On to `C/C(=N/NC(=S)Nc1cccc(Cl)c1)c1cccc(/C(C)=N\NC(=S)Nc2cccc(Cl)c2)n1`, for which the growth inhibition in test [1] was 47%; in test [2], 46%; in test [3] it was 62.6%; in test [4] it was 20.3%; in test [5], 62.4%; in test [6], 56.9%.

Regarding `CC(C)C[N+](=O)[O-]`, the growth inhibition in test [1] is -23.4%; in test [2] it was -21.1%; in test [3] it was -4.05%; in test [4], -12.7%; in test [5], -1.25%; in test [6] it was 11.3%.

With `O=C(CCCSCCCC(=O)N/N=C/c1ccccc1O)N/N=C\c1ccccc1O`, the growth inhibition in test [1] was 4.7%; in test [2], -0.5%; in test [3], 4.95%; in test [4], 0.75%; in test [5], 6.65%; in test [6] it was 19.8%.

As to `CCCCN(Cc1ccccc1)C(=O)NC(C)(C)C`, the growth inhibition in test [1] was 2.15%; in test [2], 33.9%; in test [3], 8.1%; in test [4], 3.45%; in test [5] it was 25.8%; in test [6] it was 18.6%.

As for `S=C1Cc2c(-c3ccc(Br)cc3)cc(-c3ccccc3)nc2-c2ccccc2N1`, the growth inhibition in test [1] is 19.9%; in test [2] it was 14.7%; in test [3], 23.4%; in test [4], 20.6%; in test [5] it was 22.9%; in test [6], 23.2%.

`Clc1cc2ncn(C3CCCO3)c2cc1Cl` (stereo unspecified): the growth inhibition in test [1] is 6.3%; in test [2], 5.1%; in test [3], 3%; in test [4], 5.95%; in test [5] it was 49%; in test [6] it was 11.8%.

As to `COC(=O)c1nn(-c2ccccc2)c(=O)cc1N=[N+]=[N-]`, the growth inhibition in test [1] was -31%; in test [2] it was -5.2%; in test [3], -39.2%; in test [4], -12.8%; in test [5] it was -14.2%; in test [6] it was -54.4%.

Turning to `Oc1ccc2ccccc2c1-c1c(OC(c2ccccc2)c2ccccc2)ccc2ccccc12`, the growth inhibition is 5.9% in test [1]; -19.2% in test [2]; 0.2% in test [3]; -29.4% in test [4]; -4.65% in test [5]; -13.1% in test [6].

Regarding `CC(=O)[OH+]c1c(I)cc(I)cc1C(=O)[O-].CC(=O)[OH+]c1c(I)cc(I)cc1C(=O)[O-].[Cu+2]`, the growth inhibition is -8.15% in test [1]; 2.3% in test [2]; -5.8% in test [3]; -5% in test [4]; 11.5% in test [5]; 4.95% in test [6].

`O=S(=O)(O)c1cccc2cccc(Nc3ccccc3)c12`: the growth inhibition in test [1] is -0.5%; in test [2] it was 0.35%; in test [3], 8.85%; in test [4], -33.1%; in test [5], -14.8%; in test [6], 25.4%.

As for `CC(=O)N1CC=CCC1`, the growth inhibition was -16.6% in test [1]; 5.85% in test [2]; -17.9% in test [3]; -7.5% in test [4]; -1.55% in test [5]; -2.85% in test [6].

With `CCCCCC(N)=O`, the growth inhibition was 16.6% in test [1]; -7.05% in test [2]; 4.25% in test [3]; 15.2% in test [4]; 14.8% in test [5]; 31.8% in test [6].

As to `NC(=O)/C=C/c1cccnc1`, the growth inhibition is 4.6% in test [1]; -0.65% in test [2]; -7.75% in test [3]; -34.1% in test [4]; 11% in test [5]; 13% in test [6].

In the case of `Nc1c(Br)cc(Br)c2c1CCC2`, the growth inhibition in test [1] is 10.6%; in test [2], 5.9%; in test [3], 10.6%; in test [4] it was 1.4%; in test [5], 8.8%; in test [6], 15.8%.

Regarding `CC(=O)N=Cc1c(O)[nH]c2ccccc12`, the growth inhibition was 36.9% in test [1]; 11.7% in test [2]; 0.5% in test [3]; 6.85% in test [4]; 8.3% in test [5]; 0.45% in test [6].

Consider `CC(=O)Nc1cc(C)c(C(=O)OC(=O)c2cc(C)c(NC(C)=O)cc2C)cc1C`, for which the growth inhibition was 22.4% in test [1]; -10.1% in test [2]; 5.1% in test [3]; -57.6% in test [4]; -0.85% in test [5]; 6.2% in test [6].

Regarding `Cc1ccc(N=Cc2ccccc2O)cc1.[Co]`, the growth inhibition was -18.9% in test [1]; 14.9% in test [2]; -2.75% in test [3]; 14.2% in test [4]; 1.45% in test [5]; -11.1% in test [6].

As to `CC(=O)OCC(NC(=O)C(N)CC(=O)O)C(=O)NCC(=O)Oc1ccc([N+](=O)[O-])cc1` (stereo unspecified), the growth inhibition in test [1] was 13.9%; in test [2], 15.7%; in test [3], 11.8%; in test [4] it was 12%; in test [5], 1.9%; in test [6], 5.75%.

In the case of `Cc1nc2cccc([N+](=O)[O-])c2c(O)[n+]1C`, the growth inhibition is -13.9% in test [1]; -10.8% in test [2]; -12.4% in test [3]; -17.6% in test [4]; -9.05% in test [5]; -17.9% in test [6].

With `Clc1ccc(OCc2nnc3n2N=C(c2ccccc2)CS3)cc1`, the growth inhibition in test [1] is 36.5%; in test [2], 7.1%; in test [3], 15.9%; in test [4], 36.2%; in test [5] it was 23.5%; in test [6], 15.9%.

Values taken from PubChem BioAssay (NCI).
